Screening data (PubChem)
Hits are enriched below; roughly 1.1% of the tested compounds scored in any of these assays.
TrxR1 substrate: qHTS Assay for Substrates of Mammalian Selenoprotein Thioredoxin Reductase 1 (TrxR1): qHTS | Potency, µM (titrated, usually from 114 µM), inactives show at the top dose activity change, negative = substrate turnover | 390,000 compounds, 0.01% hits | AID 588456, 2011 | purified TrxR1 substrate turnover, NADPH consumption readout | Thioredoxin reductase 1, cytoplasmic (Rattus norvegicus), O89049; note: potency is the fitted concentration of half-maximal effect; nearly all actives have a fitted effect of over 50% in size
Target sequence (O89049 whole entry, looked up): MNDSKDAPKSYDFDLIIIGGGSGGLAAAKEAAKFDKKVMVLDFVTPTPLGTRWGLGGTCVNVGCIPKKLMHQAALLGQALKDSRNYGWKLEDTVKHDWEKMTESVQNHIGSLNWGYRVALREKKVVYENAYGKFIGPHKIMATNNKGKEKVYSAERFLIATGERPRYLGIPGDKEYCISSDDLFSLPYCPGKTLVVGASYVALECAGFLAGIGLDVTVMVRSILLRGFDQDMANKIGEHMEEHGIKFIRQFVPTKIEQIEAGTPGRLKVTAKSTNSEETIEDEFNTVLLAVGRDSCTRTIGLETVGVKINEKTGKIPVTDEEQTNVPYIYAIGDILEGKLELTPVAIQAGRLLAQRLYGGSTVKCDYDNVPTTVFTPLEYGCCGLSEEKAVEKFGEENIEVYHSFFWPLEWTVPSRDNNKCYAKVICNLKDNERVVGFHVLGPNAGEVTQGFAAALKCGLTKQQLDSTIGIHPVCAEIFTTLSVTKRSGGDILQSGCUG
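Rat TrxR1, dispensed at 90 nM, was prereduced with 400 uM NADPH (final) for 5 min at ~22 deg C, then incubated with compound 15 min before 400 uM selenite. A first-read NADPH fluorescence drop versus no-compound background flagged substrates.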
Integrin act MD: qHTS for Activators of Integrin-Mediated Alleviation for Muscular Dystrophy | AID 624291, 2012 | Potency, µM (highest dose often 38.3 µM), inactives show at the top dose activation, hits mostly activators | 350,000 compounds, 0.064% hits | alpha7betagal myoblasts, beta-gal FDG fluorescence, 48 h;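 note: potency is the fitted concentration of half-maximal effect; 100% = response of the positive control SU9516; nearly all actives have a fitted effect of over 60% in size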
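alpha7betagal+/- myoblasts (passage 13, 250/well) treated 48 h at 37C with compounds at 1:260 dilution of DMSO stock. Lysed, then beta-galactosidase activity read as FDG fluorescence (ex 480/em 540) after 30 min, with pre-read for autofluorescence.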
GALK inhibitor: qHTS Assay for Inhibitors of Human Galactokinase (GALK); P51570; Purified GALK, Kinase-Glo residual ATP luminescence; Potency, µM (titrated, usually from 57.5 µM), for inactives: at the highest dose activity change, negative = inhibition, hits mostly inhibitors; 270,000 compounds, 0.007% hits; note: potency is the fitted concentration of half-maximal effect
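Luminescence from leftover ATP (Ultra-Glo luciferase/luciferin) served as read-out after a 1 h room-temperature reaction of 5 nM GALK with 35 uM ATP and 100 uM galactose.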
LDHA block: qHTS assay for inhibitors of human lactate dehydrogenase; L-lactate dehydrogenase A chain (Homo sapiens), P00338; purified LDHA, NADH/diaphorase-resazurin fluorescence; active compounds read low; activity change, % (values are at about 110 or 230 µM); 480,000 compounds, 0.15% hits; AID 1347041, 2019; in the data active = activity change below about -30%; inconclusive = mostly about -25% to -30%;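 note: plate controls were DMSO wells for no effect and wells without enzyme for full effect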
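Resorufin fluorescence (ex540/em590), read at 0 and 20 min after diaphorase/resazurin addition, reports the NADH left after a 5 min room-temperature reaction of 2 nM human LDH5 with 0.06 mM NADH and 0.2 mM pyruvate.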
PI4K2A inh: qHTS for small molecular inhibitors of PI4K2A; activity change, negative = inhibition, % at 76.9 µM; 420,000 compounds, 0.13% hits; Phosphatidylinositol 4-kinase type 2-alpha (Homo sapiens), Q9BTU6; purified PI4K2A, ADP-Glo luminescence, 1 h; active compounds read low; AID 1346378, 2018; in the data active = activity change below about -50%; inconclusive = mostly about -30% to -49%;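 note: -100% = wells without enzyme as full effect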
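In this quantitative HTS, ADP production by PI4K2A was quantified luminescently after 1 h at ambient temperature; 100 microM adenosine served as plate-quality control.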
TrxR1 inh: qHTS Assay for Inhibitors of Mammalian Selenoprotein Thioredoxin Reductase 1 (TrxR1): qHTS. AID 588453, 2011. Thioredoxin reductase 1, cytoplasmic (Rattus norvegicus), O89049. Potency, µM (highest dose often 114 µM), for the others: at the highest dose activity change, negative = inhibition, usual class: inhibitors. 390,000 compounds, 1% hits. recombinant rTrxR1, NADPH fluorescence consumption, selenite substrate; note: potency is the fitted concentration of half-maximal effect; nearly all actives have a fitted effect of over 65% in size
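Rat TrxR1 (90 nM in the dispensed reagent) was pre-reduced with 400 uM NADPH for 5 min at room temperature, then incubated with compound for 15 min. After 400 uM selenite was added, NADPH fluorescence (Ex 340/Em 450 nm) was followed for 8 min.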
Active calls of the source: *; i = inactive; u = inconclusive; x = no result shown; ! = a repeat was not active; [ ] = another dose, or the depositor's remark. Unless noted, calls come from the whole dose curve; as a rule, active = well fitted curve in the direction sought with a large enough effect; inconclusive = small, poorly fitted or top-dose-only effect, or another doubt; inactive = no such curve, though single readings can be large; an effect the other way counts as inactive or inconclusive. Unless noted, % is set by controls: 0 for no effect and ±100 for the full control effect.

SMILES	TrxR1 substrate	Integrin act MD	GALK inhibitor	LDHA block	PI4K2A inh	TrxR1 inh
Cc1nc(C(C)C)sc1C(=O)NCc1ccccc1	x	x	x	3	x	x
O=C(NCC(c1ccccc1)c1ccccc1)c1n[nH]c(=O)c2ccccc12	x	x	x	0	x	x
O=S(=O)(NCc1ccccc1)c1ccc(S(=O)(=O)NCC2CCCO2)cc1 (stereo unspecified)	-5%[57.1 µM]	10%	-1%	-6	1	1.4µM*
O=C(COC(=O)c1ccc([N+](=O)[O-])o1)Nc1cccc2ccccc12	-1%	18%	0%	3	-6	20µM*
CCOC(=O)c1cnc2c(Cl)cc(Cl)cc2c1NCCCN1CCOCC1	5%	-14%	1%	-10	7	16µM*
Cc1cc(NS(=O)(=O)c2ccc(NC(=S)NC(=O)c3ccccc3)cc2)no1	-19%	21%	0%	-9	2	45µM*
O=[N+]([O-])c1c(NCCCO)cc(SCc2ccco2)c2nonc12	-14%	-13%	x	9	-6	14µM*
CCCc1nnc2sc(-c3ccc4c(c3)OCO4)nn12	x	x	x	1	x	x
CCNC(=O)NC(=O)CSc1nc(C2CC2)nc2ccccc12	x	x	x	10	x	x
Cc1ccc(C)c(/C(O)=C2\C(=O)C(=O)N(c3nnc(C)s3)C2c2ccccc2)c1 (stereo unspecified)	x	x	x	11	x	x
O=[N+]([O-])c1ccccc1C1Nc2cccc3cccc(c23)N1	-4%	-36%	0%	19	-20	79µM*
Brc1ccc(-c2ccccc2)cc1	7%	x	x	-8	4	22%
O=C(Nc1cccc(-c2cnc3ccccc3n2)c1)c1ccco1	-9%	-16%	1%	-1	8	-8%
O=[N+]([O-])c1cccc(N/N=C/c2ccccn2)c1	x	x	x	5	x	x
COC(=O)Cc1c(C)c2ccc3c(c2oc1=O)CN(Cc1ccccc1OC)CO3	i	x	x	8	0	40µM*
COc1cccc(NC(=O)c2ccc3c(c2)CCCC3)c1	0%	5.6µM*	3%	0	-12	28%
COC(=O)c1ccc(NC(=O)c2ccccc2C(=O)Nc2ccc(C(=O)OC)cc2)cc1	15%	2%	x	0	2	24%
O=C(/C=C/c1ccco1)Nc1cccc(C(=O)Nc2ccccc2C(=O)O)c1	-8%	-20%	2%	u	-15	11µM*
CSc1ncc(Cl)c(C(=O)Nc2nnc(SC)s2)n1	-10%	2%	1%	-6	6	13%[57.1 µM]
Cc1ccc(SC(=O)c2c(C)noc2-c2cc(C)on2)cc1	-6%	u	x	0	39	40µM*
c1ccc(-c2nc3ccccc3nc2-c2ccccn2)nc1	-14%	15%	0%	23	-4	-4%
CCN1CCN(CC(=O)Nc2oc3ccccc3c(=O)c2-c2ccc(OC)c(OC)c2)CC1	x	x	x	-6	x	x
CCOc1ccccc1Oc1c(C)oc2cc(OC(C)=O)ccc2c1=O	x	x	x	0	x	x
O=C(O)c1cc([N+](=O)[O-])c(Sc2nc3ccccc3[nH]2)c([N+](=O)[O-])c1	3%	-9%	-11%	-2	-29	u
O=C(OC1CCCCC1)c1ccc2c(c1)C1C=CCC1C(C(=O)O)N2 (stereo unspecified)	x	x	-1%	x	x	x
SMILES	TrxR1 substrate	Integrin act MD	GALK inhibitor	LDHA block	PI4K2A inh	TrxR1 inh
O=C(COC(=O)c1ccc([N+](=O)[O-])o1)NC1CCS(=O)(=O)C1 (stereo unspecified)	-7%	-10%	-1%	13	-7	3.5µM*
COc1cccc(CN2c3ccc(Br)cc3C(=O)CS2(=O)=O)c1	-2%	11%	x	0	-4	2.2µM*
COC(=O)c1c(N2C(=O)CC(Sc3ccccc3C(=O)O)C2=O)sc(C)c1C (stereo unspecified)	6%[57.1 µM]	2%	0%	-3	-4	u
CCC(CO)Nc1nc(-c2ccco2)c2c(c1C#N)CCCC2 (stereo unspecified)	x	x	x	14	x	x
FC(F)(F)c1cc(-c2ccco2)nc(NCc2ccccc2)n1	11%	-11%	-2%	4	10	u
Cc1cccc(N2CCN(C(=O)COCc3cc(-c4ccc(F)cc4)on3)CC2)c1C	x	x	x	-3	x	x
COC(=O)/C=C\C(C#N)(C#N)N=Cc1ccc(OC)cc1	-5%	-41%	x	5	-5	2.2µM*
CC1=C(c2ccc(C(C)C)cc2)S(=O)(=O)NC1=NC(C)C12CC3CC(CC(C3)C1)C2 (stereo unspecified)	x	x	x	12	x	x
Cc1ccccc1NC(=S)NC(=O)c1cncc(Br)c1	-11%	-20%	2%	-6	-2	13µM*
Cc1cc2oc(=O)cc(CSc3nnnn3C3CC3)c2cc1C	x	x	x	5	x	x
c1ccc(-c2onc(-c3ccco3)c2-c2ccc3[nH]ccc3c2)cc1	12%[57.1 µM]	16%	x	0	0	28µM*!
CC(C)[C@H](NC(=O)OC(C)(C)C)c1nnc(S(=O)(=O)Cc2c(F)cccc2Cl)o1	10%	-58%	-1%	-3	48	0.71µM*
CC(C)N(C(=O)Nc1ccc2nsnc2c1)C(C)C	0%	-3%	2%	11	-68*	-1%
Nc1nccnc1C(=O)Nc1ccccn1	x	x	x	13	x	x
CN(C)CCNc1oc(-c2cccc(Cl)c2)nc1C#N	92%	3%[7.66 µM]	-1%	-33*!	3	4%
CCN(CC)c1ccc(/C=C2/SC(=O)N(C(C)C)C2=O)o1	0%	-70%	2%	19	-6	3.2µM*
Cc1ccccc1-n1c(SCC(=O)NC(C)c2cc3ccccc3o2)nnc1N1CCOCC1 (stereo unspecified)	x	x	x	-7	x	x
COc1ccccc1/C=C(\C#N)c1nc2ccccc2[nH]1	x	x	x	-5	x	x
CCc1ccccc1NC(=O)c1cccc(NC(=O)/C=C/c2ccco2)c1	-12%	-5%	0%	-2	1	u
Cc1cccc(Sc2c([N+](=O)[O-])ncn2C)c1	-2%[57.1 µM]	-40%	x	-6	-5	u
Cc1ccc(-c2nnc(N3CCN(C(=O)c4ccco4)CC3)c3ccccc23)cc1	-5%	-16%	2%	1	-2	56µM*
